# TEAD-YAP inh – TEAD-YAP interaction inhibition; HEK-TIYL cells, TEAD-Gal4/YAP UAS-luciferase luminescence; inhibition, % at 9.12 µM; 640,000 compounds, 1.4% hits; in the data active = inhibition above about 32%;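 note: 0% = median of test compound wells and 100% = reference inhibitor wells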
# FBW7 act – activators of human E3 ligase FBW7; Q969H0; AlphaScreen FBW7–phospho-cyclin E peptide binding, activator screen; normalized activity (activation), % at 26.1 µM; 650,000 compounds, 0.13% hits; AID 1259310; in the data active = normalized activity above about 1.9%;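 note: purified mutant Fbw7 with reduced substrate affinity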
# Target sequence (Q969H0 whole entry, looked up): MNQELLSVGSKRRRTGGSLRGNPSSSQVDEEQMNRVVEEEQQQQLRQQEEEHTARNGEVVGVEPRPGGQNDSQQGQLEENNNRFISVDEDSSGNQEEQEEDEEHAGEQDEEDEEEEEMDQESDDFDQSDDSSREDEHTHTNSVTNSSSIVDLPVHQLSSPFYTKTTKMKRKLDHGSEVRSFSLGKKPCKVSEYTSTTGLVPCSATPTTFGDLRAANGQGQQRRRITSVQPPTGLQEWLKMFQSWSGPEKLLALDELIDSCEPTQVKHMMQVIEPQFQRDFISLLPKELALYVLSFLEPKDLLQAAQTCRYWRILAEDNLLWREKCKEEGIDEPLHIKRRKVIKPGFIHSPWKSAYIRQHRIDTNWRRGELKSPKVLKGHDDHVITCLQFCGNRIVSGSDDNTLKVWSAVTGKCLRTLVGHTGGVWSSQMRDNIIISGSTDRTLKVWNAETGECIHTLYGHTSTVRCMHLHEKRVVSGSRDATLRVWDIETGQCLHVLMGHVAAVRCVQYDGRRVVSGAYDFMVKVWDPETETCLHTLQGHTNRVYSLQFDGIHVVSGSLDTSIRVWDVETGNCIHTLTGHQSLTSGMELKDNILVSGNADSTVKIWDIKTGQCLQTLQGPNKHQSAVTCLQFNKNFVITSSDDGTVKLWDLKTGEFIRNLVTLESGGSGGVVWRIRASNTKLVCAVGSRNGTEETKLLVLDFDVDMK
# GPR151 ag – activators of human GPR151; activation, % at 11.2 µM; 650,000 compounds, 1% hits; AID 1508602; PathHunter beta-arrestin GPR151 cells, luminescence; in the data active = activation above about 4.9%;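 note: 0% = median of compound wells and 100% = cells with positive control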
# MITF primary – inhibitors of human MITF; AlphaScreen MITF homodimerization, bead proximity signal; inhibition, % at 2.6 µM; 650,000 compounds, 0.91% hits; in the data active = inhibition above about 50%;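 note: 0% = vehicle wells with protein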
# An asterisk follows results filed as active. This is a sample that favours compounds with a hit; in the whole collection about 3.5% have one here.
SMILES,TEAD-YAP inh,FBW7 act,GPR151 ag,MITF primary
CCOCCCNC(=O)c1ccc2c(c1)N=C(C)c1cc(C)ccc1S2,68*,0,0,3
O=C(Nc1sc2c(c1C(=O)O)CCCCC2)c1ccccc1,46*,0,-9,14
CCCC(=O)NC(=S)Nc1cccc(NC(=S)NC(=O)CCC)c1,1,0,0,16
CC1(C)Cc2c(ccc3ccccc23)C(=NCCCC(=O)O)N1,0,0,1,-2
C=CCN1CCN(C(=O)CN2N=C(C(C)(C)C)Cn3c(cc4ccccc43)C2=O)CC1,1,0,-1,2
Fc1ccc(C2=NNC(=NC3CC3)SC2)cc1F,65*,0,-7,3
CCCOc1ccc2ccccc2c1/C=C1\SC(N)=NC1=O,52*,0,0,5
Oc1ccc(-c2cn3ccccc3n2)cc1O,-31,0,-5,9
O=C(CN1C(=O)NC2(CCCCC2)C1=O)NC1CCS(=O)(=O)C1 (configuration not stated),7,0,0,2
O=C(Nc1ccc(Oc2ccccc2)cc1)c1csc(-c2csc3ccccc23)n1,-27,0,0,-1
Nc1ncnc(N2CCCCCC2)c1[N+](=O)[O-],49*,0,1,6
CSc1nnc(NC(=O)c2ccccc2C)s1,41*,0,-9,3
O=C(Cn1c(=O)oc2ccccc21)Nc1ccnc2ccccc12,32*,0,1,6
COc1cccc(NC(=O)CSC2=Nc3ccccc3C3=NC(CC(C)C)C(=O)N23)c1 (configuration not stated),-16,0,3,4
Cn1nc(-c2ccc([N+](=O)[O-])cc2)nc2c(=O)n(C)c(=O)nc1-2,55*,0,-8,7
O=C(CN(c1ccc(Cl)c(C(F)(F)F)c1)S(=O)(=O)c1ccccc1)NCc1ccccn1,-4,0,0,7
COCC(C)n1c(C)cc(C(=O)CSc2nc3ccccc3[nH]2)c1C (configuration not stated),40*,0,3,8
COCC(C)n1c(C)cc(C(=O)COC(=O)c2n[nH]c3ccccc23)c1C (configuration not stated),88*,0,-2,18
Cc1cc(/C=C2\SC(=O)N(C)C2=O)c(C)n1-c1ccc(O)cc1,79*,0,0,11
CCOc1ccc(-c2cc(C(=O)N/N=C/c3ccc(O)c(OCC)c3)[nH]n2)cc1,43*,0,4,10
CCOC(=O)c1c(C)[nH]c(C(=O)N/N=C\c2cccc(OC)c2)c1C,46*,0,1,-2
Cc1ccc2ncc(C(=O)NC(C)(C)C)c(=O)n2c1,5,0,1,-7
CC(C)(C)c1ccc2c(c1)NC(=O)CO2,35*,0,0,-14
O=C(N/N=C(/Cc1ccccc1)C(F)(F)F)c1ccccc1,-39,1,-1,16
Cn1c(N)c(C(=O)c2cc(-c3ccc(Cl)cc3)nc3ccccc23)c(=O)[nH]c1=O,-8,0,2,16
SMILES,TEAD-YAP inh,FBW7 act,GPR151 ag,MITF primary
COc1ccc2[nH]c(CN3CCN(C4CCCC4)C(CCO)C3)c(C)c2c1 (configuration not stated),-10,0,-3,-1
CC(C)(C)OCC(O)CN1CCN(C(=O)c2ccccc2)CC1 (configuration not stated),-12,0,-2,43
O=C(Nc1nc2ccccc2[nH]1)c1ccc(Cl)cc1Cl,84*,0,-11,-10
Cc1onc(-c2ccccc2Cl)c1C(=O)Nc1cccc2ccc(-n3ccnc3)nc12,19,0,3,-2
CCOC(=O)c1c(NC(=O)/C=C/C(N)=O)sc(C)c1C,45*,0,1,6
COc1ccc(-c2nc3ccc(C(=O)NCc4cccnc4)cc3nc2-c2ccc(OC)cc2)cc1,45*,0,1,8
COc1cccc(C=O)c1OC(=O)c1cccc(Cl)c1,-18,12*,-1,13
c1ccc2c(Nc3nc(Nc4ccc(N5CCOCC5)cc4)c4[nH]cnc4n3)nccc2c1,38*,0,-1,14
Cc1ccc(OCC(=O)Nc2ccccn2)cc1,83*,0,-1,3
COc1ccc(CC(=O)Nc2cc(Nc3ccccc3NC(C)=O)c(C(F)(F)F)cn2)cc1,67*,0,-1,16
Cc1ccc2cc3c(nc2n1)CCN(CC(=O)c1ccc(N2CCCC2)cc1)C3,4,0,-3,2
